PubChem BioAssay (NCI)
This is part of a sample that, as a whole, favours compounds with a hit. Of some 83,000 tested, about 20% had one in any assay.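 Results are percent growth after 48 hours of single-concentration exposure. 100 means growth as in untreated cells, lower positive values show inhibition; negative values down to -100 show cell death.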 Activity calls are given as the source filed them. Rule for the calls: active = growth percent below 10; inactive = the rest.

What was measured:
Assay in all cases: NCI-60 one-dose screen, 48 h (100 = growth as untreated, 0 = no growth, -100 = all killed)
Conditions in all cases: 10 µM
NCI-H23 lung = system: NCI-H23 lung
NCI-H226 lung = system: NCI-H226 lung
NCI-H322M lung = system: NCI-H322M lung
HOP-62 NSCLC = system: HOP-62 NSCLC
NCI-H460 lung = system: NCI-H460 lung
NCI-H522 lung = system: NCI-H522 lung
A549/ATCC NSCLC = system: A549/ATCC NSCLC
786-0 renal = system: 786-0 renal
COLO 205 colon = system: COLO 205 colon
DU-145 prostate = system: DU-145 prostate
K-562 leukemia = system: K-562 leukemia
MDA-MB-231 breast = system: MDA-MB-231 breast
RXF 393 renal = system: RXF 393 renal
SF-268 CNS = system: SF-268 CNS
SF-295 CNS = system: SF-295 CNS
SF-539 CNS = system: SF-539 CNS
UACC-257 melanoma = system: UACC-257 melanoma
M14 melanoma = system: M14 melanoma
HCT-15 colon = system: HCT-15 colon

Measured: growth

COc1ccc(-c2nc3sc(C4CC4)nn3c2/C=C2/C(=O)Nc3ccc(OC)cc32)cc1
inactive: NCI-H23 lung 82% | NCI-H226 lung 63.7% | NCI-H322M lung 61.6% | HOP-62 NSCLC 80.9% | NCI-H460 lung 77.7% | NCI-H522 lung 63.8% | A549/ATCC NSCLC 75.5% | 786-0 renal 86% | COLO 205 colon 88.5% | DU-145 prostate 62.3% | K-562 leukemia 74.3% | MDA-MB-231 breast 58.4% | RXF 393 renal 63.9% | SF-268 CNS 75.8% | SF-295 CNS 82.8% | SF-539 CNS 25.1% | UACC-257 melanoma 55.2% | M14 melanoma 63.8% | HCT-15 colon 76.9%

COc1ccc2c(c1)sc1nc(-c3ccccc3)c(-c3cccnc3)n12
active: NCI-H522 lung -22.7%
inactive: NCI-H23 lung 88.4% | NCI-H226 lung 103% | NCI-H322M lung 113% | HOP-62 NSCLC 125% | NCI-H460 lung 102% | A549/ATCC NSCLC 94.1% | 786-0 renal 96.9% | COLO 205 colon 128% | DU-145 prostate 107% | K-562 leukemia 82% | MDA-MB-231 breast 107% | RXF 393 renal 103% | SF-268 CNS 111% | SF-295 CNS 97% | SF-539 CNS 102% | UACC-257 melanoma 100% | M14 melanoma 97.7% | HCT-15 colon 84.6%

N=C1c2nc3n(c2C(=O)c2nc4n(c21)CCCC4)CCCC3
inactive: NCI-H226 lung 57.1% | NCI-H322M lung 27.7% | HOP-62 NSCLC 52.3% | NCI-H522 lung 10.5% | 786-0 renal 89% | K-562 leukemia 81.4% | MDA-MB-231 breast 82.6% | RXF 393 renal 94.8% | SF-268 CNS 71.3%
active: NCI-H23 lung -70.4% | NCI-H460 lung 4.62% | A549/ATCC NSCLC -30.6% | COLO 205 colon -88.6% | DU-145 prostate -93.9% | SF-295 CNS -85.7% | SF-539 CNS -21.7% | UACC-257 melanoma -6.6% | M14 melanoma -95.6% | HCT-15 colon 6.18%

O=c1cc(-c2ccccc2)[nH]n1-c1nc2ccccc2[nH]1
inactive: NCI-H23 lung 56.1% | NCI-H226 lung 67.7% | NCI-H322M lung 49.9% | HOP-62 NSCLC 48% | NCI-H460 lung 20.7% | NCI-H522 lung 21.6% | A549/ATCC NSCLC 30.7% | 786-0 renal 50.1% | COLO 205 colon 106% | DU-145 prostate 61.1% | K-562 leukemia 10.1% | MDA-MB-231 breast 73% | RXF 393 renal 52.2% | SF-268 CNS 60.2% | SF-295 CNS 21.6% | SF-539 CNS 47.6% | UACC-257 melanoma 75.6% | M14 melanoma 41.8% | HCT-15 colon 30.7%

O=C(Nc1ccncc1)C(=O)c1cn(S(=O)(=O)c2ccc(F)cc2)c2ccccc12
inactive: NCI-H23 lung 36.8% | NCI-H226 lung 53.7% | NCI-H322M lung 84.9% | HOP-62 NSCLC 36.2% | NCI-H460 lung 74.7% | A549/ATCC NSCLC 82.3% | 786-0 renal 43.9% | COLO 205 colon 103% | DU-145 prostate 32% | MDA-MB-231 breast 57.8% | RXF 393 renal 68.1% | SF-268 CNS 47.9% | SF-295 CNS 61.3% | SF-539 CNS 16.2% | UACC-257 melanoma 49.1% | M14 melanoma 14% | HCT-15 colon 23.1%
active: NCI-H522 lung 0.626% | K-562 leukemia 9.29%

O=C(Nc1ccncc1)C(=O)c1cn(S(=O)(=O)c2cccc3ccccc23)c2ccccc12
inactive: NCI-H23 lung 62.1% | NCI-H226 lung 76.8% | NCI-H322M lung 86% | HOP-62 NSCLC 95.1% | NCI-H460 lung 85.7% | NCI-H522 lung 48% | A549/ATCC NSCLC 77.8% | 786-0 renal 77.5% | COLO 205 colon 101% | DU-145 prostate 95.1% | K-562 leukemia 18.9% | MDA-MB-231 breast 74.6% | RXF 393 renal 89.7% | SF-268 CNS 107% | SF-295 CNS 52% | SF-539 CNS 92.7% | UACC-257 melanoma 89% | M14 melanoma 82.7% | HCT-15 colon 65.7%

O=C(O)C(SC(C(=O)O)c1ccccc1)c1ccccc1 (configuration not stated)
inactive: NCI-H23 lung 99.8% | NCI-H226 lung 95.9% | NCI-H322M lung 118% | HOP-62 NSCLC 107% | NCI-H460 lung 110% | NCI-H522 lung 108% | A549/ATCC NSCLC 103% | 786-0 renal 103% | COLO 205 colon 113% | DU-145 prostate 104% | K-562 leukemia 98.6% | MDA-MB-231 breast 115% | RXF 393 renal 106% | SF-268 CNS 106% | SF-295 CNS 115% | SF-539 CNS 115% | UACC-257 melanoma 104% | M14 melanoma 109% | HCT-15 colon 99.8%

CCN(CC)CCOc1nc2ccc(OC)cc2c2c1-c1ccc(OC)cc1C2=O
inactive: NCI-H226 lung 16.5% | 786-0 renal 26% | COLO 205 colon 15.3% | MDA-MB-231 breast 20.5% | SF-268 CNS 17.3% | SF-539 CNS 28.8%
active: NCI-H23 lung -30.5% | NCI-H322M lung -13.2% | HOP-62 NSCLC 6.96% | NCI-H460 lung -75.4% | NCI-H522 lung -89.2% | A549/ATCC NSCLC -67.2% | DU-145 prostate -70.3% | K-562 leukemia -43.5% | RXF 393 renal 4.4% | SF-295 CNS -2.73% | UACC-257 melanoma -52.8% | M14 melanoma -83.3% | HCT-15 colon -59.4%
